Data taken from PubChem BioAssay AID1628 (Sanford-Burnham Center for Chemical Genomics, 2009).
The campaign covered roughly 190,000 compounds. About 930 (0.49%) were called active.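 Rule for the calls: active = z-score of insulin promoter reporter brightness in nuclei below -3 at 5 µM, with at least 500 cells counted; inconclusive = wells with under 500 cells, flagged as toxic or sparse; inactive = the rest.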 This is one part of the list. Results with a measured potency or affinity are listed apart.

Test: decrease of insulin promoter-GFP reporter – imaging, high-content screening, mouse beta cells (AID 1628)
Conditions: MIN6 insulin promoter GFP reporter, at 5 µM, hits give low values

z-score, active:
CCN1CCN(C(=O)C2(NC(=O)Nc3cccc(F)c3)CCCCC2)CC1 -4.67
CC(C)(C)c1cc(CCC(=O)NNC(=S)NC(=O)c2ccccc2)cc(C(C)(C)C)c1O -4.33
CCCCn1c(CN2CCN(c3cccc(Cl)c3)CC2)nc2c1c(=O)n(C)c(=O)n2C -5.64
Cc1c(NC(=O)CN2CCN(c3ccc([N+](=O)[O-])cc3)CC2)c(=O)n(-c2ccccc2)n1C -3.45
CCOC(=O)c1c(NC(=O)c2nn(CC)cc2Br)c(C#N)cn1-c1ccccc1 -3.62
CCOC(=O)c1ccc(NC(=O)C2CC2)cc1 -4.4
Cc1cc(Cl)ccc1OCC(=O)OCC(=O)Nc1ccc(F)c([N+](=O)[O-])c1 -5.99
Nc1ncnc2c1ncn2CCOc1ccccc1 -4.5
CC(C)COC(=O)c1nnsc1NC(=O)Nc1ccccc1 -3.85
Nc1nc(N2CCN(C(=O)c3ccco3)CC2)nc2ccc(Br)cc12 -3.6
Cc1n[nH]c(C)c1S(=O)(=O)N1CCCC(C(=O)N2CCN(c3ccc(Cl)cc3)CC2)C1 (stereo not drawn) -3.2
CCC(/C=C1\Sc2ccc(OC)cc2N1CC)=C\c1sc2ccc(OC)cc2[n+]1CCCS(=O)(=O)[O-] -3.29
CCC(c1nnnn1C1CCCC1)N(Cc1cccs1)Cc1cc2cc(C)ccc2[nH]c1=O (stereo not drawn) -3.35
O=C(COC(=O)c1cccs1)NC1CCCCC1 -5.3
CC(C)(C)NC(=O)/C=C/c1ccc(C(F)(F)F)cc1 -3.15
Cc1ccc(S(=O)(=O)Cn2nnnc2C(CC(C)C)N2CCN(c3ccccc3)CC2)cc1 (stereo not drawn) -4.77
Cc1nc2ccccn2c1-c1csc(NCc2ccco2)n1 -9.7
CCC(C)(C)n1nnnc1C(c1ccccc1)N1CCN(C2CCCC2)CC1 (stereo not drawn) -4.27
COc1ccc(-c2cnn3c4c(c(C)nc23)CCN4C2CCCC2)cc1OC -4.71
COc1ccc(CCNC(=S)Nc2ccc(C)cc2C)cc1 -3.98
CCOC(=O)c1c(C)c(C(=O)NC2CCCCC2)c(C)n1CC -3.91
CC(C)CCn1c(CN(C)Cc2ccccc2)nc2c1c(=O)n(C)c(=O)n2C -5.09
COC(=O)c1ccc(NC(=O)CSc2nc3cccnc3n2C)cc1 -4.12
COc1ccc(-c2csc(N(CCCN(C)C)C(=O)c3cccs3)n2)cc1 -4.21
Cc1ccn2c(-c3csc(NCc4ccco4)n3)c(C)nc2c1 -6.24
Cc1cc2ccccn2c1C(=O)c1ccncc1 -8.28
COc1ccccc1/C=N/n1c(N)c(S(=O)(=O)c2cccs2)c2nc3ccccc3nc21 -3.63
COc1ccccc1C(=O)NC(=Nc1nc2ccccc2o1)NC(=O)c1ccccc1OC -6.44
CCc1c(C)nc2ncnn2c1N1CCC(C(=O)Nc2ccc(C)cc2)CC1 -5.25
COc1ccc(C(=O)CSC2=C(C#N)C3(CCCCC3)C(C#N)=C(N)N2)cc1 -3.18
COc1ccc(-c2c[n+](CC(=O)N3c4ccccc4Sc4ccccc43)c3n2CCC3)cc1 -3.33
Cc1c(C(=O)NCc2cccnc2)oc2ccc(S(=O)(=O)N3CCCCCC3)cc12 -5.16
Cc1cccc(N2CCN(C(c3ccccc3)c3nnnn3CC3CCCO3)CC2)c1C (stereo not drawn) -3.05

z-score, inactive:
O=C(c1cc([N+](=O)[O-])ccc1N1CCCC1)N1CCCC1 3.06
N#Cc1cccc(NC(=O)COC(=O)CCc2nc3ccccc3c(=O)[nH]2)c1 1.59
COC(=O)c1ccc(COc2ccc3c(C)c(C)c(=O)oc3c2)o1 3.49
CC(=O)N1CCc2cc(Br)cc(S(=O)(=O)CCC(=O)Nc3c(C)n(C)n(-c4ccccc4)c3=O)c21 2.32
N#C/C(=C/c1ccc(N2CCCCCC2)o1)c1ccc(Cl)cc1 16.2
COc1ccc(C2C(C#N)=C(N)N(c3ncn[nH]3)C3=C2C(=O)CCC3)cc1 (stereo not drawn) 1.75
Cc1[nH]c2ccccc2c1C(=O)CN1CCCCC1C (stereo not drawn) -1.61
C1=C(N2CCOCC2)/C(=C/c2nc3ccccc3[nH]2)CC1 3.43
CN1CCN(C(=O)/C(=C\c2cccs2)NC(=O)c2cccs2)CC1 6.06
Cn1c(-c2ccc3c(c2)OCO3)cc(=O)c2ccccc21 -0.67
CCCn1c(SCC(=O)NC2CCCCC2)nnc1-c1ccncc1 3.06
C=CCN1C(=O)/C(=C/C=C2/N(CC)c3ccc(S(=O)(=O)N(C)C)cc3N2CC)SC1=S 17.1
CCOC(=O)c1sc2nc(CSc3ccccc3Cl)[nH]c(=O)c2c1C 1.87
O=C(O)c1cc(-c2ccncc2)nc2ccc(F)cc12 3
O=C1C=C(Nc2ccccc2)C(=O)c2ccccc21 -0.04
C/C(=N/O)c1ccccn1 0.09
Cc1cc(C)nc(N2CCC(C(=O)Nc3ccc4c(c3)OCCO4)CC2)n1 3.37
CCOc1ccccc1C(=O)Nc1nnc(COC)s1 0.76
COc1ccc(-n2nc([N+](=O)[O-])c(=NCc3ccco3)n2O)cc1 4.25
Cc1c2ccccc2nc2c(F)c(NC(C)C)c(F)c(F)c12 9.6
CC1CCCN(c2nc3c(c(=O)n(C)c(=O)n3C)n2CCSc2nc3ccccc3s2)C1 (stereo not drawn) 3.19
COc1cccc(C(=O)CN2C(=O)C(C)(C)Oc3ccc(C(=O)N4CCCCCC4)cc32)c1 3.58
Cc1[nH]n(-c2ccc([N+](=O)[O-])cc2)c(=O)c1C=NCCN1CCN(C(=O)c2ccccc2F)CC1 4.48
CCCCNc1ccc2c3c(cccc13)C(=O)N(CCCC)C2=O 17.1
CCCCn1nc(-c2ccccc2)c2nc3ccccc3nc21 3.11
C=CCNC(=O)c1c2c(nc3ccccc13)-c1ccccc1CC2 4.54
O=C(CCNS(=O)(=O)c1ccc(Cl)cc1)NCc1cccs1 1.64
N=c1oc2c3c4c(cc2cc1C(=O)Nc1ccccc1)CCCN4CCC3 18
COc1ccccc1N1CCN(C/C(O)=C(\C#N)c2nc(-c3ccccc3)cs2)CC1 3.2
CC(C)OC(=O)c1c2c(n3ccccc13)C(=O)c1ccccc1C2=O 11.7
CSc1nsc(/C=C/Nc2ccc(C)cc2)c1C#N 3.5
CC(C)CCN(C(=S)Nc1cccc(F)c1)C(C)c1cccs1 (stereo not drawn) 4.77
N#C/C(=C/c1ccc(-c2ccccc2)o1)c1nc(-c2cccs2)cs1 14.7
CCCCCOC(=O)Cn1c(N2CCCCCC2)nc2c1c(=O)[nH]c(=O)n2C -0.48
CCCOc1cc(N(CC)CC)ccc1/C=C(/C#N)c1nc2ccc(C)cc2[nH]1 15.5
O=C(NC1C=CS(=O)(=O)C1)c1sc2ccccc2c1Cl (stereo not drawn) 3.86
CCOc1ccc(OCC)c(-c2c(=O)n(OCc3ccc(Cl)cc3)c3ccccc3[n+]2[O-])c1 3.34
CCN(CC)CCCOC(=O)C(c1ccccc1)c1ccccc1 0.01
O=C(NC1(C(F)(F)F)NC(=O)N(c2ccc(F)c(Cl)c2)C1=O)c1ccncc1 (stereo not drawn) 4.5
Cc1ccn2cc(-c3ccc(S(=O)(=O)N4CCOCC4)cc3)nc2c1 -0.88
CC1=CN2C(=N)/C(=C/c3ccc([N+](=O)[O-])o3)C(=O)N=C2S1 8.52
Cc1ccc(S(=O)(=O)C(C#N)c2nc3ccccc3nc2N2CCC(C)CC2)cc1 (stereo not drawn) 3.75
CCN1/C(=C\C=C(C(C)=O)C(C)=O)Sc2ccccc21 7.73
C=CCC(c1ccccc1)N(C(C)=O)c1ccco1 (stereo not drawn) 3.62
CC(C)(CNS(=O)(=O)c1ccc(Cl)cc1)N1CCCCC1 3.62
O=C(/C=C/c1cn(CC(O)CN2CCCCCC2)c2ccccc12)c1cccs1 (stereo not drawn) 5.06
CC(C)N1CCc2c(sc(NC(=O)c3cc4cc([N+](=O)[O-])ccc4s3)c2C(N)=O)C1 7.47
CN1/C(=C\C=C2/C(=O)Oc3ccccc3C2=O)C(C)(C)c2ccccc21 8.51
O=Nc1c(O)n(Cc2ccc(Cl)cc2)c2ccccc12 3.05
CCC1COC(c2cccn2Cc2ccc(Cl)cc2)=N1 (stereo not drawn) 2.5
COc1ccccc1NC(=O)/C=C1\SCC(=O)N1C 4.67
Cc1c(C(=O)O)cccc1-c1ccc(/C=C2/NC(=O)N(c3ccccc3)C2=O)o1 3.88
N#C/C(=C\c1ccc(N2CCOCC2)o1)C(=O)NCCc1ccccc1 4.72
CC(C)N1CCc2c(sc(NC(=O)c3ccc(S(=O)(=O)N4CCc5ccccc54)cc3)c2C(N)=O)C1 4.91
O=C(OCCN1C(=O)c2cccc3c(N4CCOCC4)ccc(c23)C1=O)c1ccc(Cl)cc1Cl 3.13
CCCOC(=O)CSc1nnc(-c2ccc(Cl)cc2Cl)o1 -1.15
Oc1ccc(Cl)cc1C1=Nc2ccccc2N=C(c2ccco2)C1 4.34
CCN(CC)c1ccc2cc(-c3nnc(-c4ccncc4)o3)c(=O)oc2c1 4.43
CCCCC1=CC2=C(c3ccco3)C(=O)C(C)(OC(=O)c3ccc(OC)cc3)C(=O)C2=CN1CC(C)C (stereo not drawn) 4.34
Clc1ccc2oc(-c3ccccn3)nc2c1 3
